According to article PMC4336329 (PLoS ONE, 2015):
In all, about 310,000 compounds went through this assay and about 14,000 (4.5%) showed an effect of 50% or more. The effect is printed as a negative number. The sample holds strong results, similar compounds and a random draw of the others, so the mix is not that of the screen.

These compounds were tested against human ether-à-go-go-related gene (hERG) potassium channel (human, UniProt Q12809) (assay: primary screen, population patch clamp on CHO cells stably expressing hERG; higher = less effect of the substance).
human ether-à-go-go-related gene (hERG) potassium channel, sequence (Q12809 whole entry, looked up): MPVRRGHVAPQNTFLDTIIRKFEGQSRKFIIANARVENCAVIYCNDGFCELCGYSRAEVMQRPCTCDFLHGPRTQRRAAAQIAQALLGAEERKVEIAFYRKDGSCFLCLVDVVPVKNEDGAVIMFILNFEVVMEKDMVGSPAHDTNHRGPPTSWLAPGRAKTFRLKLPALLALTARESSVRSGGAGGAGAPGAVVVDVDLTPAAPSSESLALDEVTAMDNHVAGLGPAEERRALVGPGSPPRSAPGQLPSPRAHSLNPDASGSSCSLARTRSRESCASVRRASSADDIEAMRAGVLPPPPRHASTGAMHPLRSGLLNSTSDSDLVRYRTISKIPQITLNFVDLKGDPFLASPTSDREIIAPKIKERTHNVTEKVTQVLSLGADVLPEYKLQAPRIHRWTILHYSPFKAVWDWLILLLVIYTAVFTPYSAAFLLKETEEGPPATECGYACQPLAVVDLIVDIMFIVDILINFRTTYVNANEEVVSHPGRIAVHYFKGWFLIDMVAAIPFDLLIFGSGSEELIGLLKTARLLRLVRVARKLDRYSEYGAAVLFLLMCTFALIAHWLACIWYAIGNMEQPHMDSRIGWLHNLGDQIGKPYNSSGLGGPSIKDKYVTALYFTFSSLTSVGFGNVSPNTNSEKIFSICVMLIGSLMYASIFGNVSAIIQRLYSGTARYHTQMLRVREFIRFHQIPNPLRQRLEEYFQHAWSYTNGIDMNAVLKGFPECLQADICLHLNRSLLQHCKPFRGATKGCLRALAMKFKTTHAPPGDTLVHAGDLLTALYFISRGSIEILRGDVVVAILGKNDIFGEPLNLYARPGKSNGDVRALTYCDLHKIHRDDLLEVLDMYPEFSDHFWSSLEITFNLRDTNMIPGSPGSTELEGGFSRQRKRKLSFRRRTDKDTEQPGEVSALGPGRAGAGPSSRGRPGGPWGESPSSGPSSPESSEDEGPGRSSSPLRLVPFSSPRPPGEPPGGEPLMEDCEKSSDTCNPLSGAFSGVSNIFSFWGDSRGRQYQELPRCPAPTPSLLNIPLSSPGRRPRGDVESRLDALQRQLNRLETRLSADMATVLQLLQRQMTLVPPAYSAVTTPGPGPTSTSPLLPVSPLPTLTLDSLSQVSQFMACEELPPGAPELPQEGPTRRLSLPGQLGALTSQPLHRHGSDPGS
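Note: peak tail current of the secondary pulse compared with the same well before compound.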

Compound | hERG current change (%, negative = inhibition) at 10uM [%]
COc1cccc(CN2CCc3ccc(NC(=O)CCc4ccc(C)cc4)cc3C2)c1O | -52.2
CSc1ncc(CN2CCCC(C(=O)c3sccc3C)C2)cn1 (stereo not shown) | -55.2
Cc1ccc(CN2CCN(Cc3ccc(-n4cccn4)cc3C)CC2CCO)cc1 (stereo not shown) | -78.6
CS(=O)(=O)c1ccc(Oc2ccc(-c3nnco3)cc2)c([N+](=O)[O-])c1 | -7.35
CCCN(CC(=O)Nc1ccc(Cl)cc1Cl)C(=O)/C=C/c1cccc([N+](=O)[O-])c1 | -15.6
O=C(CN1CCCCC1)N=Nc1c(O)[nH]c2ccccc12 | 4.68
CCC(CC)c1nn2c(N)c(/C=C3\C=Nc4ccccc43)c(=O)nc2s1 | 0.567
CCCCCn1c(CN2CCCCC2C)nc2c1c(=O)n(C)c(=O)n2C (stereo not shown) | -44.7
COCc1c(C(=O)N2CCN(Cc3nc4ccccc4s3)CC2)oc2ccccc12 | -72.5
CC1CC(C)CN(CCCn2c(=S)[nH]c3ccccc3c2=O)C1 (stereo not shown) | -53
Cc1ccc2c(c1)C1CN(C)CCC1N2S(=O)(=O)c1cc(C(F)(F)F)ccc1Cl (stereo not shown) | -27.6
CCOC(=O)C1CCN(C(=O)C2CCCN(c3ncnc4c3nc3n4CCCCC3)C2)CC1 (stereo not shown) | -34.1
O=S(=O)(c1cccs1)N1CCC(CO)(Cc2ccc(Cl)cc2)CC1 | -7.74
CCN1CCN(CCCOc2ccc(Cl)cc2Br)CC1.O=C(O)C(=O)O | -69
CN1CCC(N(C)C(=O)c2ccccc2Nc2ccc(SC(F)F)cc2)CC1 | -62.2
Cc1cc(C(=O)NC(=S)Nc2cccc(NC(=O)C(C)C)c2)ccc1[N+](=O)[O-] | 3.95
Cc1cnc([N+](=O)[O-])n1CCOC(=O)NC(=O)c1ccccc1Cl | 8.87
CCOC(=O)N1CCN(C(=O)c2ccc(S(=O)(=O)NCc3ccco3)cc2)CC1 | -2
O=C(NCc1cccnc1)Nc1cccc(Cl)c1 | 15
C=CCN1C(=O)/C(=C\C=C2\N(C)c3ccccc3C2(C)C)SC1=S | 10.7
COCC1CCCN(Cc2nc(C(c3ccccc3)c3ccccc3)no2)C1 (stereo not shown) | -19.6
O=C(CSc1nnc(CNC(=O)c2ccccc2F)o1)NC1CCCC1 | 10.7

Compound | hERG current change (%, negative = inhibition) at 10uM [%]
O=C(NC1CCN(Cc2nnnn2CCc2ccccc2)CC1)c1ccccc1F | -3.18
CCNc1nc(NCC)nc(SCCOC(=O)c2ccccc2)n1 | -39.4
CCN(CC(=O)NCc1ccc(Cl)cc1)C(=O)CSc1ccccc1F | -19.3
O=C(NCC1CCCO1)c1onc(CSc2ccc(F)c(F)c2)c1C(=O)O (stereo not shown) | 1.63
CCOC(=O)CC1ON(C)C(=O)N1c1ccc([N+](=O)[O-])cc1 (stereo not shown) | -6.46
NC(=O)NCCN1CCN(c2ncc(C(F)(F)F)cc2Cl)CC1 | -33.7
CC(C)CN(C(=O)COC(=O)Cc1ccc(Cl)cc1)c1c(N)n(Cc2ccccc2)c(=O)[nH]c1=O | 5.02
COc1ccc(COCC(O)CN2CCOCC2)cc1OC.Cl (stereo not shown) | 20.8
COCCCNC(=O)[C@H](CSCc1ccccc1)N1Cc2ccccc2C1=O | -14.5
O=C(Nc1ccccc1)Nc1ccc2c(c1)CCC2 | 29.8
Cc1ccc(-n2nc(C(=O)NN)c(C)c(C#N)c2=O)cc1Cl | 14.5
COc1cc(N(C)C)c([N+](=O)[O-])cc1C(=O)NC(C)CNc1ccc([N+](=O)[O-])cc1Cl (stereo not shown) | -2.36
Cc1ccc(CN2CCc3c(OCC(=O)Nc4cc(C)ccc4C)cccc3C2=O)cc1 | 4.23
COc1ccc2cc(-c3[nH]ncc3CN3C[C@@H]4CCC[C@H]3C4)ccc2c1 | -58.7
COc1ccc(Br)cc1CNCCc1ccc2c(c1)OCO2 | -60.7
Cc1ccc(-c2nnc(SCC(=O)N/N=C/c3ccccc3C(=O)O)n2C2CCCCC2)cc1 | 11.1
Cc1[nH]c(=O)[nH]c1C(=O)CCCCC(=O)OCC(=O)Nc1ccccn1 | 12.3
CC(C)(C)c1ccc(OCCC(=O)OCC(=O)Nc2cccnc2Cl)cc1 | -2.33
CCN(CC)S(=O)(=O)c1ccc(N2CCCC2)c(NC(=O)Cc2cc(OC)c(OC)c(OC)c2)c1 | -8.43
CCOc1ccc2nc(SCC(=O)NCc3ccccc3)[nH]c2c1 | 2.63
CCN(CC(=O)NCc1ccc(Cl)cc1)C(=O)CSc1ccccc1 | -65.6
Cc1ccc(C)c(NC(=O)NCCN2CCCCC2)c1 | -15.1

Compound | hERG current change (%, negative = inhibition) at 10uM [%]
COc1ccc(-c2csc(N(CCCN3CCOCC3)C(=O)CCl)n2)cc1.Cl | 3.28
COCC(=O)NCCNc1nc2ccc(C)cc2cc1C | -24.9
C1CCN(Cc2nnnn2C2CCCC2)CC1 | 11.4
O=C(CNC(=O)C1COc2ccccc2O1)N/N=C\c1ccccc1Cl (stereo not shown) | 4.64
CC1(C)CC(=O)c2cc(OCC(=O)NCCCN3CCN(c4ccccc4F)CC3)ccc2O1 | -47.4
Cc1c(/C=N/O)c2ccccc2n1C | 5.39
CCCCc1ccc(NC(=O)CSc2nc(=O)n(CCN(CC)CC)c3c2CCC3)cc1 | -65.8
O=c1c(C(c2ccc(F)cc2)c2c(O)nc3n(c2=O)CCCS3)c(O)nc2n1CCCS2 | 9.97
Cc1ccc(CSc2ccc(S(=O)(=O)N3CCCC3)cn2)cc1 | -4.27
CCC(C)NC(=O)CNC(=S)N(CCCN1CCOCC1)Cc1cccs1 (stereo not shown) | -14.4
Nc1cc(-c2ccccc2)nn1Cc1ccc(Cl)cc1 | -19
C/C(=N\Nc1nc2ccccc2[nH]1)c1ccc(C)o1 | -17.7
O=C(C1=C[C@H](c2ccc(Br)cc2)C[C@H](OCc2ccc(CO)cc2)O1)N1CCN(Cc2ccc3c(c2)OCO3)CC1 | -19.8
Cc1ccc(C(=O)NNC(=O)Cn2nnc3ccccc32)cc1 | 13.3
CCn1c(SCC(=O)NCc2ccco2)nnc1-c1cccs1 | -8.86
c1ccc(CCN2CN=C(Nc3nc4ccccc4s3)NC2)cc1 | -1.49
COc1ccc(C(=O)N(C)c2ccccc2C(=O)NCCc2ccccc2)cc1 | -20.2
COc1ccccc1OCCNC(=O)c1cc(F)c(F)cc1Cl | -2.68
COc1ccc(-c2cc(C(=O)OCC(=O)N3CCCC3)c3ccccc3n2)cc1 | -19.1
CC/C(=N\NC(=O)C1CC1)c1cccc(Cl)c1 | 30.9
Cc1ccc(C)c2[nH]c(=O)c(CN(Cc3cccs3)C(=S)NCc3ccco3)cc12 | -33
COc1ccc(/C=C/c2cc(-c3ccc(C)cc3)o[n+]2C)cc1.F[B-](F)(F)F | -77.1

Compound | hERG current change (%, negative = inhibition) at 10uM [%]
COc1cc2c(cc1OC)C(COc1ccc([N+](=O)[O-])cc1)NCC2 (stereo not shown) | -76.6
COC(=O)c1ccc(N2CCN(C(=O)c3ccccc3)CC2)c(NC(C)=O)c1 | -39.8
COc1ccc(NC(=O)N2CCC(n3nnc4cc(C)ccc43)CC2)cc1 | -11.3
O=C(Nc1ccccc1)OCc1cn(-c2ccc(Cl)cc2)nn1 | 22.3
Cc1ccc(-c2n[nH]c(=S)n2/N=C/c2ccc(C(=O)O)cc2)cc1 | 3.02
CC(C)CCN(Cc1ccco1)S(=O)(=O)c1csc(C(N)=O)c1 | -14.9
COCc1cc(CN2CCN(CCCc3ccccc3)C(CCO)C2)ccc1OC (stereo not shown) | -66.1
COc1ccc(CN2CCN(S(=O)(=O)c3ccccc3)CC2)c(OC)c1OC | 3.14
Cc1ccccc1NC(=O)CSc1nnc(-c2ccccc2)n1-c1ccccc1 | -51.4
COc1ccc(-n2cc(-c3ccccc3)c3c(N4CCOCC4)ncnc32)cc1 | 22.5
COCCn1c(SCC(=O)c2ccccc2)nc2ccccc2c1=O | -12.4
CC(C)(C)c1ccc(C(=O)NCCCn2ccnc2)cc1.Cl | -11
COc1ccc(CN(C(=O)c2cc(=O)c3ccccc3o2)C2CCS(=O)(=O)C2)cc1 (stereo not shown) | -30.4
C=C(C)Cn1c(=O)c2c(nc3n2CC(C)CN3Cc2ccccc2)n(C)c1=O (stereo not shown) | -65.6
CCN1CCN(CC(=O)Nc2nc3ccccc3s2)CC1.O=CO | -22.7
Nc1[nH]n2c(=O)cc(-c3ccccc3)nc2c1N=Nc1ccccc1 | 11
CC(C(=O)NC1CCCC1)N(C(=O)CS(=O)CC(=O)Nc1ccc(F)cc1)c1ccc2c(c1)OCCO2 (stereo not shown) | -3.58
COc1cccc(NC(=O)CCC(=O)Nc2ccc3nc(N4CCOCC4)cc(C)c3c2)c1 | 23.4
CCC(=O)N1CCN(c2ccccc2NC(=O)c2ccc([N+](=O)[O-])o2)CC1 | -69
